# Assay results reported in PubChem BioAssay AID2283186 (EPA ToxCast).
# Active and inactive are the calls of the source. How the source made its calls: active means hit-call score of the fitted dose curve at least 0.9, where 1 is the maximum; inactive means score below 0.9.
# Target: human p21 Activated Kinase 2 (PAK2), PAK2 (gene 5062) (UniProt Q13177)
# Assay: NVS_ENZ_hPAK2: NovaScreen (NVS) Enzymatic Assay for human p21 Activated Kinase 2 (PAK2)
# Method: NVS_ENZ_hPAK2 is a biochemical, single-readout assay that uses extracted gene-proteins in a cell-free assay. Measurements were taken 1 hour after chemical dosing in a 384-well plate.NVS_ENZ_hPAK2 is one of one assay component(s) measured or calculated from the NVS_ENZ_hPAK2 assay. It is designed to make measurements of enzyme activity, a form of enzyme reporter, as detected with fluorescence intensity signals by Fluorescence and electrophoretic mobility shift technology.Data from the assay component NVS_ENZ_hPAK2 was analyzed into 1 assay endpoint. This assay endpoint, NVS_ENZ_hPAK2, was analyzed in the positive analysis fitting direction relative to DMSO as the negative control and baseline of activity. Using a type of enzyme reporter, loss-of-signal activity can be used to understand changes in the enzymatic activity as they relate to the gene PAK2. Furthermore, this assay endpoint can be referred to as a primary readout, because this assay has produced multiple assay endpoints where this one serves a enzymatic activity function. To generalize the intended target to other relatable targets, this assay endpoint is annotated to the kinase intended target family, where the subfamily is serine/threonine kinase. […]
# Chain of human p21 Activated Kinase 2 (PAK2), PAK2 (gene 5062) (Q13177 whole entry, looked up): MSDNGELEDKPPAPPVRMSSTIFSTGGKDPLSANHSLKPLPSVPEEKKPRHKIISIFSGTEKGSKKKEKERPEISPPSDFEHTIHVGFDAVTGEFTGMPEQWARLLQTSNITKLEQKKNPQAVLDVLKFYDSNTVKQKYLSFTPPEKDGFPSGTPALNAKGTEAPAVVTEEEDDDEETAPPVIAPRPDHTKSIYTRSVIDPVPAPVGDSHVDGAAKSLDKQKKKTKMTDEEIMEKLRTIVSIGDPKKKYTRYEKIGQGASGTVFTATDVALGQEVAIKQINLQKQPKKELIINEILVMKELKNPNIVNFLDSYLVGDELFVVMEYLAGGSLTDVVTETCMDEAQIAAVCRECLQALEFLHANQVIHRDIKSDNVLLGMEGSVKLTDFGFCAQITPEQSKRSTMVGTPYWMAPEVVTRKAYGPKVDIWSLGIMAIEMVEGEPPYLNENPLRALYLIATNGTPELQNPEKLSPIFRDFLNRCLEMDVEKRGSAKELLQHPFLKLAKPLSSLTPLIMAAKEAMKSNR
row,Structure (SMILES),outcome
1,CC(C)(c1ccc(O)cc1)c1ccc(O)cc1,inactive
2,COCCO,inactive
